Growth data for 15 compounds are collected here from PubChem BioAssay (NCI).

Each structure is given as a SMILES string. The panel holds about 83,000 compounds, 20% with a hit somewhere; the sample as a whole holds those more often.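 The test compound was applied at a single concentration to cells in 96-well plates for 48 hours, and percent growth was recorded.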 A number with no mark means an inactive call. Activity calls are given as the source filed them. How the source made its calls: active means growth percent below 10; inactive means the rest.

Assay in all cases: NCI-60 one-dose screen, 48 h (100 = growth as untreated, 0 = no growth, -100 = all killed)
Common to all, as to details: 10 µM unless noted

The test system of test [1] is SR leukemia.
For test [2], the system named is OVCAR-8 ovarian.
The subject of test [3] is OVCAR-5 ovarian.
Test [4] deals with OVCAR-4 ovarian.
The test system of test [5] is SK-OV-3 ovarian.
The subject of test [6] is IGROV1 ovarian.
Test [7] has as its system OVCAR-3 ovarian.
Test [8] has as its system HS 578T breast.
Test [9] concerns NCI/ADR-RES ovarian.
Test [10] relates to RPMI-8226 leukemia.

With `CC(C)(C)OC(=O)N1CCN(c2ccc(N)cc2)C(=O)C1`, the growth in test [1] was 81.2%; in [2], 107%; in [3], 112%; in test [4], 108%; in test [5], 109%; in test [6], 112%. For the same compound, the growth in test [7] was 117%; in test [8] it was 105%; in [9], 102%.

Take `CC(C)Sc1nc(NN)c(C#N)c(-c2ccccc2)n1`: the growth in test [1] was 109%; in [2], 96.6%; in test [3], 92.8%; in [4] it was 94.5%; in [5], 108%; in test [6], 86.3%. Also, the growth was 100% in [7], 93.6% in [8] and 99.8% in test [9].

With `NC(=O)c1ncn(C2OC(CO)C(O)C2O)n1` (configuration not stated), the growth in test [1] was 73.2%; in [2], 87.5%; in [3], 95.2%; in test [4] it was 87.8%; in test [5] it was 87.9%; in test [6], 4.17% (active). For the same compound, the growth in test [7] is 95.1%; in test [8], 86.4%; in test [9], 88.6%.

For the compound `CC(=O)[C@@H]1CC[C@]2(C(=O)n3ccnc3)CC[C@]3(C)[C@H](CC[C@@H]4[C@@]5(C)Cc6c([nH]c7ccccc67)C(C)(C)[C@@H]5CC[C@]43C)[C@@H]12`, the growth was 77.7% in test [1]; 90.7% in test [2]; 105% in test [3]; 85.2% in test [4]; 98.3% in test [5]; 42.6% in [6]. In addition, the growth is 79.5% in [7], 87.1% in test [8] and 90% in test [9].

Consider `O=c1nc2n(nc1/C=C/c1ccco1)CC(c1ccc(Cl)cc1)=NN2`, for which the growth is 45% in test [1]; 67.9% in [2]; 122% in test [3]; 95.3% in test [4]; 93% in test [5]; 8.48% (active) in test [6]. For the same compound, the growth in test [7] is 109%; in [8] it was 116%; in [9], 100%.

As for `COc1ccc(C(=O)c2cc(C)c(OC)c(C)c2)c(OC)c1O`, the growth in test [1] was 18.8%; in test [2] it was 11.3%; in [3] it was 46.9%; in test [4], 41.1%; in [5], -10.5% (active); in test [6], 25.9%. The growth in test [7] was -15.8% (active); in test [8], 18.1%; in [9], 1.87% (active).

Consider `CCCNC(=O)Oc1ccc(/C(=C(\C)c2ccccc2)c2ccc(OCCN3CCCCC3)cc2)cc1`, for which the growth is 9.19% (active) in [1]; 75.3% in test [2]; 78.2% in test [3]; 83% in [4]; 79.3% in test [5]; 84.8% in test [6]. For the same compound, the values for the growth in test [7], in test [8] and in [9] were 75.6%, 66.8% and 77.2%, respectively.

Turning to `CC(O)/C=C/C=C/C(O)CC/C=C/C(=O)NCC(C)(C)O` (configuration not stated), the growth in test [1] is 66.4%; in [2], 93.3%; in test [3], 113%; in test [4], 106%; in test [5], 111%; in [6] it was 117%. Moreover, the growth is 115% in test [7], 99.8% in test [8] and 109% in test [9].

Take `O=C(NCCc1ccccn1)OCc1nc2nc(Cl)nc(N3CCOCC3)c2[nH]1`: the growth is -23.3% (active) in test [1]; -23.8% (active) in test [10]; 69.9% in test [3]; 28.6% in [4]; 30.1% in test [5]; -79.5% (active) in [7]. Besides, the growth in test [8] was 16.5%; in test [9] it was 16.6%.

For the compound `COc1ccc(-c2nc(SC(C)C)nc(NNC(N)=O)c2C#N)cc1`, the growth in [1] is 25.8%; in test [10], 93.9%; in test [4] it was 94.6%; in test [5], 83.8%; in test [6] it was 72.4%; in [7], 81%. In addition, the values for the growth in [8] and in test [9] were 78.9% and 70.7%, respectively.

As for `Clc1cc(Cl)cc(N2N=C(c3cccc(Nc4ccncc4)c3)CC2c2ccc(Br)cc2)c1` (configuration not stated), the growth in test [1] is 3.33% (active); in [2], -13.7% (active); in [3], 77.2%; in test [4], 2.37% (active); in test [5] it was 83.3%; in test [6], 12.3%. The values for the growth in test [7], in [8] and in [9] were 57.6%, 46.7% and 51.2%, respectively.

`COc1cc(C(=O)/C=C/c2c(C)n([O-])c3ccc(Cl)cc3[n+]2=O)cc(OC)c1OC`: the growth is -5.8% (active) in [1]; 23% in test [2]; 86.6% in test [3]; 70.7% in test [4]; 87.3% in test [5]; -30.3% (active) in test [6]. Besides, the growth in [7] is 23.2%; in test [8], 86.3%; in [9], 39%.

As to `O=C(Nc1ccc2cc3ccc(NC(=O)NC4CCCCC4)cc3nc2c1)NC1CCCCC1`, the growth in test [1] was -0.865% (active); in test [2], 93.4%; in test [3] it was 103%; in test [4], 92.8%; in [5] it was 95.4%; in [6], 99.9%. For the same compound, the growth was 98.2% in test [7], 36.4% in [8] and 106% in [9].

With `CCOC(=O)c1cnc2c(cnn2CC)c1NN=C(C)C`, the growth in test [1] is 65.9%; in [2], 98.9%; in test [3], 80.3%; in [4], 96.2%; in [5], 98.5%; in test [6] it was 9.1% (active). Also, the growth in test [7] is 104%; in test [8], 94.5%; in [9], 83.3%.

As for `COc1cc2nc(-c3ccc(C#N)cc3)[nH]c(=O)c2cc1OC`, the growth was 102% in test [2]; 102% in [3]; 113% in test [4]; 112% in test [5]; 113% in [6]; 109% in test [7]. In addition, the growth is 106% in test [8] and 98.7% in test [9].
